Source: the supplement of paper PMC11001985
Values without a mark were called inactive.

What follows are targets tested with C#CCNC(=O)CCSSCCC(=O)NCCc1ccc(C=O)c(C=O)c1 (assay: lysine labeling ratio R10:1 (500 µM / 50 µM probe), SILAC-ABPP in living cells; higher = lower intrinsic lysine reactivity toward the probe, active = 2 or less). Details: HeLa; probe concentrations 500 vs 50 µM.
Procedure, shortened: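 With forward and reverse label swaps, light and heavy SILAC HeLa cells, alive and in PBS at room temperature, were exposed to either 500 µM or 50 µM of an alkyne-tagged lysine probe bearing a disulfide link. After mixing, lysates were clicked to biotin-azide, cut with trypsin, pulled down on neutravidin, freed with DTT, alkylated and analysed on a TIMS-TOF Pro by LC-MS/MS. The per-lysine value R is the median over forward and reverse replicates of the filtered median high-probe/low-probe MS1 peptide ratio. It is capped at 20.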

UniProt Q96F81, sequence (Q96F81 whole entry): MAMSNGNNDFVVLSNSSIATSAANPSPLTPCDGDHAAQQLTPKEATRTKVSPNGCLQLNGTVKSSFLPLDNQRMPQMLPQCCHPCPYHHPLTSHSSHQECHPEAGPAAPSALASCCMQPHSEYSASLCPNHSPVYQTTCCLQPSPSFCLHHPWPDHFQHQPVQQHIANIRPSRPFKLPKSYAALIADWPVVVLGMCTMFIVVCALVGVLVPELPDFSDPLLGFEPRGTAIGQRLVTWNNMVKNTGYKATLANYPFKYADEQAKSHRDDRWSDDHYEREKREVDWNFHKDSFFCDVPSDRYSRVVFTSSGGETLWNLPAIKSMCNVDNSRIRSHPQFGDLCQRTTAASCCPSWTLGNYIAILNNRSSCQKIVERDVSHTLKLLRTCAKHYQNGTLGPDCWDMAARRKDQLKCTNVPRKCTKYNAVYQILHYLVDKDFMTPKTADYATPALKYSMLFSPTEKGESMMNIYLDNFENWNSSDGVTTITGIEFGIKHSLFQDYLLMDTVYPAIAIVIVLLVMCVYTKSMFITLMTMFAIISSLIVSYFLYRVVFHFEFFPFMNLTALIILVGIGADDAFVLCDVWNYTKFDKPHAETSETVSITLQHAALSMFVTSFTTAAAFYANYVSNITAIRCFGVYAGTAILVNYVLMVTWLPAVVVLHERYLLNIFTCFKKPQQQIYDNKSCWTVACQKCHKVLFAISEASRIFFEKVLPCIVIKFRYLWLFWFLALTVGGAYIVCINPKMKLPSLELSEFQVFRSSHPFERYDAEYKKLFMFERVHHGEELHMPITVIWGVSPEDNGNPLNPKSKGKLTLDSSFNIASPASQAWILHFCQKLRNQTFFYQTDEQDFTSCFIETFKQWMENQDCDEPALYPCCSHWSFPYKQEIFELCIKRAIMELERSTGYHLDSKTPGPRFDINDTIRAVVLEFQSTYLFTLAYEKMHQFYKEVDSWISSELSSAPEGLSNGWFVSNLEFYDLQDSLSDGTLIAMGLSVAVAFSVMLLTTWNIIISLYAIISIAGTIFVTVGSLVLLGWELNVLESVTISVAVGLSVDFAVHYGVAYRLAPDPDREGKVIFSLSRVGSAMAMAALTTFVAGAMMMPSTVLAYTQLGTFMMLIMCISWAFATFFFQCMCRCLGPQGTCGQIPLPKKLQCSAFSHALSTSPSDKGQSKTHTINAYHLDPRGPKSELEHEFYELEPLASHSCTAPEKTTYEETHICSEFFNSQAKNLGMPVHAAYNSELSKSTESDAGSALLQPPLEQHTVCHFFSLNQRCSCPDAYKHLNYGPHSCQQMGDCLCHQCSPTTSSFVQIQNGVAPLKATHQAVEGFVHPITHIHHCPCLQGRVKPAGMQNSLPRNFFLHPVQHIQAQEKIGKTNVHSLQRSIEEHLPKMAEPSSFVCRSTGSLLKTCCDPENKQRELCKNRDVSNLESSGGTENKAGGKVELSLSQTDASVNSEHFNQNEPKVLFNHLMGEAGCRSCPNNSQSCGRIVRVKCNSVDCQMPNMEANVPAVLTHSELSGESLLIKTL
UniProt P02751, sequence (P02751 whole entry): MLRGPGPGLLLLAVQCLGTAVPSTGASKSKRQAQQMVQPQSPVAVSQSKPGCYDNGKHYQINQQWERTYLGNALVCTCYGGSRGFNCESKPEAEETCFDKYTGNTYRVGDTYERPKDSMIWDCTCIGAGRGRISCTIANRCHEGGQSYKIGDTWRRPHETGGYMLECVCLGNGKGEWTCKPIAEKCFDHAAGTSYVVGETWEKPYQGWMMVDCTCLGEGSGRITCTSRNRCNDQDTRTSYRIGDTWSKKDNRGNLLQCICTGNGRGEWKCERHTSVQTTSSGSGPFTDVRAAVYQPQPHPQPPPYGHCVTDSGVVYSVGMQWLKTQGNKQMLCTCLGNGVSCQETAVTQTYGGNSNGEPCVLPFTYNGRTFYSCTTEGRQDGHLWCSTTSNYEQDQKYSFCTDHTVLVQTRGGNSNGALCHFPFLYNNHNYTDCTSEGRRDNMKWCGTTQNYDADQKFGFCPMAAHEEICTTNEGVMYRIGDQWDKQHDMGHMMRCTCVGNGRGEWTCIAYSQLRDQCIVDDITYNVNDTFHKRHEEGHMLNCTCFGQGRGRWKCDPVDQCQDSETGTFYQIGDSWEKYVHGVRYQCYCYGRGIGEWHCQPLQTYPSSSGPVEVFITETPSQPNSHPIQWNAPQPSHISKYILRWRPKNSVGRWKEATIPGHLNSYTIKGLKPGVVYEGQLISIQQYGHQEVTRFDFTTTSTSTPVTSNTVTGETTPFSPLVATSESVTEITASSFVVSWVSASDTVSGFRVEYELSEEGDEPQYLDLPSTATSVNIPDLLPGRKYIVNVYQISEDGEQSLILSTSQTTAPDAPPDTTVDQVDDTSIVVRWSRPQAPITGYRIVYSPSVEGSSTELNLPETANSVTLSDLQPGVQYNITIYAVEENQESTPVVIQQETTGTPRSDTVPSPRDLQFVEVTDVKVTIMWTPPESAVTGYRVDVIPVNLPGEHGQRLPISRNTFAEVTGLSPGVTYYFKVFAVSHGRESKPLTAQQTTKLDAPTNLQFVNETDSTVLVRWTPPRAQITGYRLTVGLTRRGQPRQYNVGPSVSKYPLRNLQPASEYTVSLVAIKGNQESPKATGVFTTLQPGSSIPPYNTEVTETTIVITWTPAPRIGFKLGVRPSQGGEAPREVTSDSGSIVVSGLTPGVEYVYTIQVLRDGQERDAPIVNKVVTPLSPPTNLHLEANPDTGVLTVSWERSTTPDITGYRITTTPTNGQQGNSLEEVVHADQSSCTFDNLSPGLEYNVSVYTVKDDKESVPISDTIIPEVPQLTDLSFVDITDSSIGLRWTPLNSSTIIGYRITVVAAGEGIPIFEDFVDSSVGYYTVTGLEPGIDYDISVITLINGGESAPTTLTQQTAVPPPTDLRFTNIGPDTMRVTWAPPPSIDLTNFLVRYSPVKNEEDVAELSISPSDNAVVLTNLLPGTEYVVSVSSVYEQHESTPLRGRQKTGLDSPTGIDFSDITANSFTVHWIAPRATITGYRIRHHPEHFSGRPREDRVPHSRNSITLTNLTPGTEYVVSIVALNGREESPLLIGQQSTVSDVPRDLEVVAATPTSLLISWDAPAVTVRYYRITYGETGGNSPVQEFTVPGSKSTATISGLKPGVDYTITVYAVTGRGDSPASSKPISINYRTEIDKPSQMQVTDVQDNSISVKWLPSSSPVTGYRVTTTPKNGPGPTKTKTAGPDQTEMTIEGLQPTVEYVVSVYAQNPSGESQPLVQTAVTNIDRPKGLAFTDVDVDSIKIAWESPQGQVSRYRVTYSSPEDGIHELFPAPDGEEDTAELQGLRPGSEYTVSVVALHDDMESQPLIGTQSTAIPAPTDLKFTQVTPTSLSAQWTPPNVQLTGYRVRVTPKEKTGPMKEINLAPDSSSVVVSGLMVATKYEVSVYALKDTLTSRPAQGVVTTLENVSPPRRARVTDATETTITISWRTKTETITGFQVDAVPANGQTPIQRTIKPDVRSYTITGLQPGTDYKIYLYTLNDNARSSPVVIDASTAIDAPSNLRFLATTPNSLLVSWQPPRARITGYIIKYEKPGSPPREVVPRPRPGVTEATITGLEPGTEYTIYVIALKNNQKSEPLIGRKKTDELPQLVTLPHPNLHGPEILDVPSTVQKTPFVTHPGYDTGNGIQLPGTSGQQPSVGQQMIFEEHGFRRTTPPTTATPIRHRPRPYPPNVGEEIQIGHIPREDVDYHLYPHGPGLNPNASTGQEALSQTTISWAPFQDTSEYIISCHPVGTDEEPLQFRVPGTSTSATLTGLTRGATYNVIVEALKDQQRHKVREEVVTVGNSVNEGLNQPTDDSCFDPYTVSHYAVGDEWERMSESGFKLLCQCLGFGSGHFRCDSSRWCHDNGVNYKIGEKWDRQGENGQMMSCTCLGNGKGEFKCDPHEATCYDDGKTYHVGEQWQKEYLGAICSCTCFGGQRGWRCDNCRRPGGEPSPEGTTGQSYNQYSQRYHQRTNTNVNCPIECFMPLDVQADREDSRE

First: SEMA3C (lysine site: K416) (UniProt Q99985)
Second: HSPE1 (lysine site: K99) (UniProt P61604)
The “lysine labeling ratio R10:1” value of the first is lower: 2.36 for the first, 4.89 for the second.

Compared with “DISP1 (lysine site: K380) (UniProt Q96F81)”, “DISP1 (lysine site: K908) (UniProt Q96F81)” is higher in “lysine labeling ratio R10:1” value: 2.05 for the first, 3.35 for the second.

First: SPTAN1 (lysine site: K1759) (UniProt Q13813)
Second: DSG2 (lysine site: K561) (UniProt Q14126)
The “lysine labeling ratio R10:1” value of the first is lower: 4.65 for the first, 6.57 for the second.

First: ITGA6 (lysine site: K511) (UniProt P23229)
Second: UniProt O60245 (lysine site: K223)
Sequence (O60245 whole entry): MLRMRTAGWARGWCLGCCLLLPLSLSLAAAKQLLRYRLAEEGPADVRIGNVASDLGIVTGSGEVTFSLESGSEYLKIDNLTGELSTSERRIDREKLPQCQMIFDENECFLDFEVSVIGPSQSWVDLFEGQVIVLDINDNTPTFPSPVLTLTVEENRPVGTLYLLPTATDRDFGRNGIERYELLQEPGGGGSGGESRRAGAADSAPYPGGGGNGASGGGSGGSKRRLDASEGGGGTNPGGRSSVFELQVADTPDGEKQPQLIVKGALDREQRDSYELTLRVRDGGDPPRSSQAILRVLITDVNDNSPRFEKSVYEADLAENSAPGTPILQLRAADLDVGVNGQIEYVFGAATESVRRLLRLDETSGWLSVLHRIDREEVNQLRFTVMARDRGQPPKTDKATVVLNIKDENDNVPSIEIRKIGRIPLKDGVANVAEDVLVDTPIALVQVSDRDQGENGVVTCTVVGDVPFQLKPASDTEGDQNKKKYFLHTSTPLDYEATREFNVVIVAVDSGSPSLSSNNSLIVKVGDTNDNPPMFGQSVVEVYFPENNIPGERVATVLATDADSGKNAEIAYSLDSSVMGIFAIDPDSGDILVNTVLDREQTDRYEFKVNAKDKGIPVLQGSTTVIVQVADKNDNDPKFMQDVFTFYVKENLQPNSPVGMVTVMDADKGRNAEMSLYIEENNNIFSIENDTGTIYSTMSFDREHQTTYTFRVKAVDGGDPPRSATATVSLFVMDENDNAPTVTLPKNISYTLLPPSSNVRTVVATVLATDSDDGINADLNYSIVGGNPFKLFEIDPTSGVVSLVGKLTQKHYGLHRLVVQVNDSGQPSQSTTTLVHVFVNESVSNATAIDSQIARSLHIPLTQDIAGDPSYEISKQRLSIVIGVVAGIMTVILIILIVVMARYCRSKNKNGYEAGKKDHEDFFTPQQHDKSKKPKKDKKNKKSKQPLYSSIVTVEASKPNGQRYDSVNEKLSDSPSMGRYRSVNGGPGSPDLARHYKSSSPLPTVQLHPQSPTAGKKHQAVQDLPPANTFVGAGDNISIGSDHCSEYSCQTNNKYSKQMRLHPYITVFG
The “lysine labeling ratio R10:1” value of the first is higher: 14.7 for the first, 5.15 for the second.

First: UniProt Q16363 (lysine site: K518)
Second: INSR (lysine site: K511) (UniProt P06213)
The “lysine labeling ratio R10:1” value of the first is lower: 2.09 for the first, 2.12 for the second.

Going from “HSPD1 (lysine site: K133) (UniProt P10809)” to UniProt Q00341 (lysine site: K494), the “lysine labeling ratio R10:1” value falls from 3.96 to 2.15.

Compared with “ARHGDIA (lysine site: K178) (UniProt P52565)”, “FN1 (lysine site: K486) (UniProt P02751)” is lower in “lysine labeling ratio R10:1” value: 3.53 for the first, 2.59 for the second.

In the case of “CD109 (lysine site: K1018) (UniProt Q6YHK3)”, the “lysine labeling ratio R10:1” value is reported as 1.99 (active).
With “LRP8 (lysine site: K420) (UniProt Q14114)” the “lysine labeling ratio R10:1” value was 0.962 (active).
With “FZD5 (lysine site: K113) (UniProt Q13467)” the “lysine labeling ratio R10:1” value was 1.57 (active).
